Drawing on PubChem BioAssay AID602449 (Sanford-Burnham Center for Chemical Genomics, 2012), this text covers inhibition for 65 molecules.

Structures are written as SMILES. Hit rate of the full screen: of about 360,000 compounds, about 5,000 (1.4%) were called active.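 The calls were made as follows: active = inhibition of 50% or more, scaled per plate between neutral and stimulator controls; inactive = the rest.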 The full list was thinned out, with actives kept by preference.

Broadly, the inhibition is the relative decrease from the control value, in per cent.

The assay is described as follows: mitochondrial permeability transition pore inhibitors, primary screen, biochemical, isolated mouse mitochondria, absorbance (AID 602449).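 Also: 0% = DMSO wells given calcium and 100% = 1 mM EGTA wells.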 The settings on record: Ca2+ swelling absorbance, 30 min, at 10 µM, active compounds read high.
On to `CCOC(=O)N1CCC(Nc2c(NCCCN3CCN(c4ccc(OC)cc4)CC3)c(=O)c2=O)CC1`, for which the inhibition was 2.4% (inactive).
Take `Cc1ccc(NC(=O)NNC(=O)c2sccc2-n2cccc2)cc1`: the inhibition was 1.7% (inactive).
Turning to `NS(=O)(=O)c1ccc(NC(=S)N2CCCC2)cc1`, the inhibition is -0.2% (inactive).
As for `COc1ccc(NC(=O)CN(C)C(=O)Cc2coc3cc(C)c(C)cc23)cc1`, the inhibition was -0.3% (inactive).
The figure for `COc1ccc(NC(=O)CSc2ccc(-c3ccco3)nn2)c(OC)c1` is 0.7% (inactive).
In the case of `COc1ccc(NS(=O)(=O)c2cc(NC(=O)C3CCCCC3)ccc2N2CCOCC2)cc1` it was -0.4% (inactive); in that of `CC(=O)NC(CC(=O)Nc1ccc(S(=O)(=O)N2CCOCC2)cc1)c1ccccc1` (stereo not given), -1.9% (inactive); in that of `Cc1ccc(Nc2c3c(nc4ccccc24)CCC3)cc1`, 79.8% (active).
With `COC(=O)CNC(c1ccccc1Cl)c1cc(Br)ccc1NC(=O)CCN1CCOCC1` (stereo not given), the inhibition is -1% (inactive).
With `O=C(CCN1C(=O)/C(=C/c2cccs2)SC1=S)NNC(=O)c1cccc(O)c1`, the inhibition is 67.7% (active).
In the case of `Cc1c(C(=O)O)nnn1-c1nonc1N` it was -1.7% (inactive); in that of `Cc1ccc(C)c(S(=O)(=O)N2CCN(c3ncnc4sccc34)CC2)c1`, 86.5% (active); in that of `CC(C)c1ccc(C=NNc2ccc([N+](=O)[O-])cn2)cc1`, 7% (inactive).
The figure for `Cc1ccc(-c2nc(C)sc2CC(=O)OCC(=O)Nc2c(F)cccc2F)cc1` is 0.8% (inactive).
The figure for `O=C(O)CSC(NC(=O)c1cccnc1)(C(F)(F)F)C(F)(F)F` is -1.1% (inactive).
Regarding `COc1cccc(-c2cc3nc(NCc4ccccc4OC)n(C)c(=O)c3s2)c1`, the inhibition was 1.9% (inactive).
With `CCOc1ccc(CN2CCN(Cc3ccon3)CC2CCO)cc1` (stereo not given), the inhibition was -1.1% (inactive).
In the case of `O=[N+]([O-])c1ccc(NS(=O)(=O)c2ccccc2)c(Cl)c1` it was 86.7% (active); in that of `COC(=O)c1scc(C)c1NC(=O)CSc1ccc(Cl)cc1`, 3.3% (inactive).
For `COC(=O)C(Cc1c[nH]c2ccccc12)NC(=O)CCNC(=O)c1ccco1` (stereo not given), the inhibition is -1% (inactive).
With `O=C(O)c1cc(S(=O)(=O)N(Cc2ccccc2)c2cccc(C(F)(F)F)c2)ccc1Cl`, the inhibition is 0.9% (inactive).
For `Cc1cc2nc(SCCN3CCOCC3)[nH]c2cc1C`, the inhibition was 0% (inactive).
The figure for `COc1ccc(C(=O)NC2CC(C)(C)Cc3c2cnn3-c2ccccc2C)o1` (stereo not given) is -1.2% (inactive); for `O=C(Cc1cccc2ccccc12)NNC(=O)Nc1ccc(Cl)cc1` it is 72.6% (active); for `O=C(NCCc1ccccn1)c1ccc(COc2ccccc2)o1` it is -1.4% (inactive).
For the molecule `COc1ccc(C(=O)NC2(C(F)(F)F)NC(=O)N(CCCc3ccccc3)C2=O)c(OC)c1OC` (stereo not given), the inhibition was 11.9% (inactive).
In the case of `Brc1ccc(Nc2c3c(nc4ncnn24)CCC3)cc1` it was -4.1% (inactive); in that of `Cc1cccc(NC(=S)NCCc2ccc(F)cc2)c1C`, 0.7% (inactive).
Consider `NC(=O)C1CCN(C(=O)c2ccc(C(F)(F)F)cc2)CC1`, for which the inhibition is -3.2% (inactive).
In the case of `COc1cccc(NC(=O)Cn2cnc3sc(C)c(S(=O)(=O)N4CCN(C)CC4)c3c2=O)c1` it was 0.8% (inactive).
Take `COc1cc(C(=O)NCC(=O)N2CC=C(c3ccccc3)CC2)cc(OC)c1OC`: the inhibition is 0% (inactive).
In the case of `CCOC(=O)N1CCC(NC(=O)CN2C(=O)COc3ccc(C(C)(C)C)cc32)CC1` it was -0.9% (inactive).
The figure for `Cc1cc(C)c(NC(=O)C[N+](C)(C)CC(O)COc2cccc3ccccc23)c(C)c1` (stereo not given) is 80.5% (active); for `CN(Cc1cccs1)C(=O)Cc1c[nH]c2ccccc12` it is 0.8% (inactive); for `O=C1[C@@H]2C(c3cccnc3)=NO[C@@H]2C(=O)N1c1ccc(Cl)cc1Cl` it is 2.7% (inactive).
In the case of `CN(CCc1ccccc1)C(=O)c1cccc(NC(=O)Cc2cccc(NC(=O)C3CCCN(C(=O)CCc4ccccc4)C3)c2)c1` (stereo not given) it was -0.3% (inactive); in that of `CC(NC(=S)Nc1ccc(OC(F)F)cc1)c1ccc(F)cc1` (stereo not given), 102% (active); in that of `O=S1(=O)CC(N2CCC(Cc3ccccc3)CC2)CN1Cc1ccccc1` (stereo not given), 0.9% (inactive).
`COC(=O)Cc1ccc(OCC(=O)Nc2ccc(OC(F)(F)F)cc2)cc1`: the inhibition was 0.1% (inactive).
Consider `FC(F)(F)c1cccc(NC(=S)Nc2cccc(Cl)c2)c1`, for which the inhibition is 97.6% (active).
In the case of `NS(=O)(=O)c1ccc2nc(NC(=O)C3=COCCO3)sc2c1` it was -0.6% (inactive).
Regarding `CC(C)(C)C(=O)NC(NC(=S)Nc1ccc(S(N)(=O)=O)cc1)C(Cl)(Cl)Cl` (stereo not given), the inhibition is -2.5% (inactive).
As to `CC(=O)Nc1ccc(NS(=O)(=O)c2ccc3c(c2)NC(=O)CC(=O)N3)cc1`, the inhibition is -1.8% (inactive).
Turning to `N#C/C(=C\c1cccnc1)C(=O)Nc1ccc(SC(F)F)cc1`, the inhibition is 7.2% (inactive).
In the case of `CC(C)(C)n1c(=O)[nH]c2c(c1=O)CCC2` it was -1.7% (inactive); in that of `Cc1cc(C)n2nc(C(=O)OCC(=O)N(CCC#N)c3ccc(F)cc3)nc2n1`, -0.4% (inactive); in that of `CN(C)C(CNC(=O)c1cc2ccccc2o1)c1ccccc1` (stereo not given), 0.1% (inactive).
In the case of `CCC(C(=O)NC(C)(C)C)n1c(-c2ccccc2)nc2ccccc21` (stereo not given) it was 1.2% (inactive).
Regarding `CCCNC(=O)CN(Cc1ccccc1F)S(=O)(=O)c1ccc(C)cc1`, the inhibition is 1.8% (inactive).
For `CCO/N=C(/C)c1c(O)cc(-c2ccccc2)n(-c2ccccc2)c1=O`, the inhibition is 8.8% (inactive).
The figure for `COc1cc(OC)c(C(=O)NNC(=O)c2ccccc2-n2cccc2)cc1OC` is -0.2% (inactive); for `COc1ccc(/C=C(/CC(=O)Nc2ccc(C)cc2)c2nc3ccccc3s2)cc1` it is 52.2% (active); for `Cc1ccc(NC(=O)c2ccc(Oc3ncccn3)cc2)cc1` it is 0.4% (inactive).
The figure for `O=S(=O)(CCc1nc2ccccc2o1)c1ccc(Cl)cc1` is -1.2% (inactive).
Consider `CCCN(Cc1cc2cccc(C)c2[nH]c1=O)S(C)(=O)=O`, for which the inhibition is -1.3% (inactive).
Take `O=C(O)CCCC(=O)Nc1ccc(Oc2cccc(C(F)(F)F)c2)nc1`: the inhibition was 0.9% (inactive).
For `O=C(NCCNc1ccc([N+](=O)[O-])cc1)c1cccc2c(Br)cccc12`, the inhibition is 77.6% (active).
As to `COc1ccc(N2CCN(C(=O)[C@@H](NC(=O)c3cc(OC)cc(OC)c3)C(C)C)CC2)cc1`, the inhibition was 0.3% (inactive).
As for `CN(Cc1cccnc1)C(=O)c1cc(COc2ccc3ncccc3c2)on1`, the inhibition is 98.2% (active).
The figure for `CCOC(=O)C1(Cc2ccc(O)cc2)NC(c2ccccc2F)C2C(=O)N(C)C(=O)C21` (stereo not given) is -1.2% (inactive).
In the case of `CCc1nnc(NS(=O)(=O)c2ccc(NC(=O)c3cccc(OC(F)(F)C(F)F)c3)cc2)s1`, the inhibition was 2.9% (inactive).
For `CCOC(=O)CNC(=O)/C=C/c1c(Cl)cccc1Cl`, the inhibition was 0.6% (inactive).
Consider `CN(CC(=O)Nc1ccc(Cl)cc1)CC(=O)Nc1cccc2ccccc12`, for which the inhibition was 0.6% (inactive).
On to `Cc1nc2nc(SCC(=O)Nc3cccc(F)c3)[nH]c2cc1Br`, for which the inhibition was 63.9% (active).
In the case of `c1csc(-c2nnc(COc3ncnc4sccc34)o2)c1` it was 1.9% (inactive).
